Results filed as inconclusive are left out. Activity calls are given as the source filed them. Calls come from the whole dose curve; as a rule, active = well fitted curve in the direction sought with a large enough effect; inconclusive = small, poorly fitted or top-dose-only effect, or another doubt; inactive = no such curve, though single readings can be large; an effect the other way counts as inactive or inconclusive.
Legend:
[1] = test system: Zika virus NS2B-NS3 protease (linked construct); test: Primary screen NINDS Rhodamine qHTS for Zika virus inhibitors (AID 1347160); details: outcome: dose series up to 57.1 µM unless noted; note: nearly all actives have a fitted effect of over 55% in size
Procedure, shortened: (§1)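 Percent inhibition, normalized to uninhibited and enzyme-free controls, is fitted to a 4-parameter Hill equation. Fluorescence change comes from a 15-min cleavage of 1.5 microM bis-peptide Rhodamine110 substrate by 25 nM linked NS2B-NS3 at room temperature.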

[2] = target: Protein phosphatase 1D (Homo sapiens) (UniProt O15297); test: Rhodamine-PBP qHTS Assay for Modulators of WT P53-Induced Phosphatase 1 (WIP1) (AID 1347425)
Procedure, shortened: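 Steps: enzyme with Rh-PBP sensor and compounds, room-temperature incubation of 1 hr, baseline read, addition of VEPPL-pS-QETFS (10 uM final), kinetic fluorescence reads at 525/598 nm. Activity equals final minus baseline signal.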

[3] = Primary qHTS for inhibitors of La Crosse Virus (LACV) - induced cell death in SH-SY5Y cells (AID 1508616);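 note: top concentration of the series differs between compounds; higher means more rescue of cells from virus-induced death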
Procedure, shortened: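 Protection against LACV-induced cell death is scored in SH-SY5Y cells exposed to compounds and virus (0.01 MOI) for 6 days. Data normalized to virus-infected DMSO wells and virus-free DMSO wells.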

[4] = target: Calcium and integrin-binding protein 1 (Homo sapiens) (UniProt Q99828); test: Primary qHTS for Identification of Calcium Integrin Binding Protein 1 (CIB1) Competitor (AID 1508620);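 note: GST tagged CIB1 binding a fluorescein labelled alphaIIb integrin peptide tracer; top concentration of the series differs between compounds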
Procedure, shortened: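 Fluorescence polarization competition: CIB1-GST (1 uM final) preincubated with compound 15 min at room temperature, then FITC-labeled alphaIIb peptide (100 nM final) added for another 15 min. Polarization read at Ex 480/Em 540.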

[5] = qHTS for inhibitors of adenylyl cyclases using a fission yeast platform: a pilot screen against the NCATS LOPAC library (AID 1347410)
Procedure, shortened: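 Fission yeast qHTS: CHP2027 cells (AC9-GNAS-PDE4D2, fbp1-GFP), 5x10^6 cells/mL working density, EMM + His/Lys/Ura; LOPAC at up to 57 µM final; 18 h dark, 30C; GFP by laser cytometry. DPI positive control, DMSO vehicle.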

[6] = qHTS to identify inhibitors of the type 1 interferon - major histocompatibility complex class I in skeletal muscle: primary screen against the NCATS Mechanism Interrogation Plate v5.0 (MIPE) Libary (AID 1347411); note: nearly all actives have a fitted effect of over 65% in size; note: potency is the fitted concentration of half-maximal effect
Procedure, shortened: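 Luminescence from HiBiT-tagged endogenous HLA-B*08:01 served as the MHC class I read-out. CRISPR-engineered C25cl48 human myoblasts received 4.0 ng/ml IFN-beta plus compound for 24 hrs, with an 11-point, 1:3 series topping at 46 uM final.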

[7] = Validation qHTS assay for inhibitors of Activation Induced Cytidine Deaminase (AID): UDG Counterscreen signal (AID 1347427)
Procedure, shortened: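 Counterscreen read of UDG activity (2 U/mL, 4/3x) in the FRET deamination format with AID (1 uM, 4/3x), DJC20/DJC23 substrates (250 nM, 4x), 4 h at room temperature. NaOH stop, fluorescence at 560 ex/665 em.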

[8] = target: Single-stranded DNA cytosine deaminase (Homo sapiens) (UniProt Q9GZX7); test: Validation qHTS assay for inhibitors of Activation Induced Cytidine Deaminase (AID): AID signal (AID 1347429)
Procedure, shortened: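 Fluorescence at 540 nm excitation and 590 nm emission reports ssDNA cytosine deamination by AID, with UDG in the same well. Compound-treated reactions ran 4 hr at room temperature with DJC20/DJC23 substrate, followed by 30 min NaOH treatment.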

[9] = target: Calcium and integrin-binding protein 1 (Homo sapiens) (UniProt Q99828); test: Validation qHTS for Identification of Calcium Integrin Binding protein 1 (CIB1) Competitor (AID 1508618)
Procedure, shortened: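 In this qHTS validation, the LOPAC set (up to 114 uM) was tested for blocking CIB1 binding to a fluorescein-tagged alphaIIb peptide, with FP detection at 480/540 nm.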

[10] = qHTS to identify inhibitors of the type 1 interferon - major histocompatibility complex class I in skeletal muscle: primary screen against the NCATS LOPAC collection (AID 1347405);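 note: lytic HiBiT luminescence reporting HLA-B protein level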
Procedure, shortened: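 Luminescence from HiBiT fused to endogenous HLA-B in CRISPR-engineered human myoblasts served as the read-out. Cells received 4.0 ng/ml IFN-beta plus compound (seven concentrations, 1:4.3 steps, highest 46 uM final) for 24 hrs before lytic detection.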

[11] = Confirmatory screen NINDS Rhodamine qHTS for Zika virus inhibitors (AID 1347161); note: nearly all actives have a fitted effect of over 60% in size; note: potency is the fitted concentration of half-maximal effect
Procedure, shortened: as §1

[12] = Vero cells viability qHTS for Zika virus inhibitors (AID 1347167); note: potency is the fitted concentration of half-maximal effect
Procedure, shortened: (§2)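 Counter-screen for cytotoxicity of hits from NS2B-NS3 protease qHTS. Overnight-attached cells (2.5 x 10^5 cells/mL, DMEM/4% FBS) were dosed in titration, incubated 24 to 48 hours, then assayed by CellTiter Glo.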

[13] = HepG2 cells viability qHTS for Zika virus inhibitors (AID 1347168); note: potency is the fitted concentration of half-maximal effect
Procedure, shortened: as §2

[14] = target: Protein phosphatase 1D (Homo sapiens) (UniProt O15297); test: RapidFire Mass Spectrometry qHTS Assay for Modulators of WT P53-Induced Phosphatase 1 (WIP1) (AID 1347424);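 note: amount of dephosphorylated VEPPL-S-QETFS peptide product formed by WIP1; series mostly up to about 63 µM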
Procedure, shortened: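 WIP1 (10 nM final) was preincubated 1 h at room temperature with compounds in Tris-HCl pH 7.5, 30 mM MgCl2, TCEP, EGTA, BSA; 2 uM VEPPL-pS-QETFS phosphopeptide was added for 5 min, quenched with formic acid, and dephosphorylated product quantified by RapidFire MS.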

[15] = qHTS to identify inhibitors of the type 1 interferon - major histocompatibility complex class I in skeletal muscle: primary screen against the NCATS Pharmaceutical Collection (AID 1347407);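 note: luminescence of HiBiT knocked into endogenous HLA-B as interferon-induced MHC class I level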
Procedure, shortened: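 Luminescence from HiBiT-tagged endogenous HLA-B*08:01 served as the read-out of IFN-beta-induced MHC class I in CRISPR-engineered C25cl48 myoblasts. Cells received 4 ng/ml IFN-beta plus compound (high final 46 uM, […]) for 24 h.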

[16] = test system: Zika virus NS2B-NS3 protease (linked); test: 384 well plate NINDS AMC confirmatory qHTS for Zika virus inhibitors (AID 1347163); details: Recombinant NS2B-NS3 protease, Ac-VKTGKR-AMC fluorescence; note: potency is the fitted concentration of half-maximal effect; nearly all actives have a fitted effect of over 50% in size
Procedure, shortened: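 Linked NS2B-NS3 protease (final 5 nM, 30 nM or 60 nM) was preincubated with compounds (final up to 1 mM) for ~15 minutes. Ac-VKTGKR-AMC substrate (final 30 microM) then reacted for 25 minutes at room temperature in the dark. Fluorescence (ex 355/em 460 nm) was normalized to no-enzyme and no-inhibitor controls.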

[17] = test system: Zika virus NS2B-NS3 protease (linked construct); test: 384 well plate NINDS Rhodamine confirmatory qHTS for Zika virus inhibitors (AID 1347164); details: rhodamine-110 peptide substrate fluorescence;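 note: fluorescence from protease cleavage of Ac-LKRR-rhodamine 110 substrate; potency is the fitted concentration of half-maximal effect; nearly all actives have a fitted effect of over 65% in size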
Procedure, shortened: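 Enzyme (final 5/30/60 nM) + cpd (DMSO), ~15 min; add Ac-LKRR-Rd 10 microM final; 25 min RT, dark; FI ex 485/em 538; normalized to no-enzyme, no-inhibitor ctrls; aprotinin intraplate ctrl.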

[18] = Counterscreen qHTS for small molecule stabilizers of the endoplasmic reticulum resident proteome: GLuc-NoTag assay (AID 1508627);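 note: SH-SY5Y cells given compound then 100 nM thapsigargin to empty ER calcium; series mostly up to about 76 µM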
Procedure, shortened: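 SH-SY5Y cells stably expressing constitutively secreted GLuc (no SERCaMP tag) were pre-incubated 5 h, treated with compound for 19 h, then 100 nM thapsigargin for 4 h at 37C; medium GLuc read by coelenterazine luminescence.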

[19] = Confirmatory qHTS for small molecule stabilizers of the endoplasmic reticulum resident proteome: Secreted ER Calcium Modulated Protein (SERCaMP) assay (AID 1508628); note: potency is the fitted concentration of half-maximal effect; nearly all actives have a fitted effect of over 40% in size
Procedure, shortened: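 SH-SY5Y cells stably expressing GLuc-SERCaMP, treated 16 h with compound (primary 1.53, 7.67, 38.3 uM; confirmation 11 concentrations, up to 76.6 uM), then 100 nM thapsigargin for 4 h. Secreted Gaussia luciferase in medium read by coelenterazine luminescence.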

Measured: Potency

Single-stranded DNA cytosine deaminase (Homo sapiens), sequence (Q9GZX7 whole entry, looked up): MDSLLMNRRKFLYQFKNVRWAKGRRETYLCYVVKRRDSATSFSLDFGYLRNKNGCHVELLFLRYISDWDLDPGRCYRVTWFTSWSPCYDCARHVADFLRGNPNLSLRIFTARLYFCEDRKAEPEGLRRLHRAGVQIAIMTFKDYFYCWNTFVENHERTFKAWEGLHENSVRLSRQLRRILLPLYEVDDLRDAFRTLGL
Protein phosphatase 1D (Homo sapiens), sequence (O15297 whole entry, looked up): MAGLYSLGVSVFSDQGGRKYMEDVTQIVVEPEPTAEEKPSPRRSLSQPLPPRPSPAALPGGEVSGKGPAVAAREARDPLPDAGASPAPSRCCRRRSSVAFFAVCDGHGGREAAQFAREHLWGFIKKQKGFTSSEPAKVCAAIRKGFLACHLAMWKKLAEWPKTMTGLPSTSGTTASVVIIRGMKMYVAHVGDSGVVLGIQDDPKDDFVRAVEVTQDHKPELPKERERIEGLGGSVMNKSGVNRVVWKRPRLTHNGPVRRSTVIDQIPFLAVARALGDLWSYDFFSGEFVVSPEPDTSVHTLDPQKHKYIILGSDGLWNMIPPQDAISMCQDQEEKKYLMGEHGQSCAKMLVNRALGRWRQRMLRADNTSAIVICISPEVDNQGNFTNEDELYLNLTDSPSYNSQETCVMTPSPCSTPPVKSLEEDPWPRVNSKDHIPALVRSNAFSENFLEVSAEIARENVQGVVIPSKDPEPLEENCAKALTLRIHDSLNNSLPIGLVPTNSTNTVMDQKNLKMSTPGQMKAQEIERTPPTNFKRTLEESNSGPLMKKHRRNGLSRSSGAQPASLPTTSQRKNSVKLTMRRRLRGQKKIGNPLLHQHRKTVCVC
Calcium and integrin-binding protein 1 (Homo sapiens), sequence (Q99828 whole entry, looked up): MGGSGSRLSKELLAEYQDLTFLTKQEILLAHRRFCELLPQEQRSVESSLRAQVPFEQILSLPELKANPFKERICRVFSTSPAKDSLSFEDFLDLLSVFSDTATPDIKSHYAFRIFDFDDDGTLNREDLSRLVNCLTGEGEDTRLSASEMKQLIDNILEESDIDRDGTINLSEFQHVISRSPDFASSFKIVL

Cc1onc(-c2ccccc2Cl)c1C(=O)N[C@@H]1C(=O)N2[C@@H]1SC(C)(C)[C@@H]2C(=O)O
inactive: [1] | [2] | [3] | [4]

COc1cc2ncnc(Nc3cccc(Cl)c3)c2cc1OC
active: [6] 29.4 µM
inactive: [1] | [5] | [7] | [8] | [3] | [9]

O=C(O)C1CCCN(CCC=C(c2ccccc2)c2ccccc2)C1 (stereo not drawn)
inactive: [10] | [5] | [6] | [7] | [8] | [3] | [9] | [4]

Nc1nc(N)c2nc(CNc3ccc(C(=O)NC(CCC(=O)O)C(=O)O)cc3)cnc2n1 (stereo not drawn)
inactive: [12] | [13] | [10] | [5] | [7] | [8] | [3] | [4]
active: [11] 55.3 µM

O=P(O)(O)C(O)(Cc1cccnc1)P(=O)(O)O
inactive: [1] inactive [at 4.91 µM] | [6] | [14] | [2] | [3] | [4]

CCCc1nc(C)c2c(=O)[nH]c(-c3cc(S(=O)(=O)N4CCN(CC)CC4)ccc3OCC)nn12
inactive: [11] | [12] | [13] | [15] | [14] | [2] | [3] | [4]

COC(=O)Nc1nc2ccc(C(=O)c3ccccc3)cc2[nH]1
active: [16] 126 µM | [17] 178 µM
inactive: [12] | [13] | [14] | [2]

COc1c(N2CCNC(C)C2)c(F)cc2c(=O)c(C(=O)O)cn(C3CC3)c12 (stereo not drawn)
active: [19] 14.1 µM
inactive: [11] | [12] | [13] | [6] | [14] | [2] | [3] | [4] | [18]

O=C(NCC1CN(c2ccc(N3CCOCC3=O)cc2)C(=O)O1)c1ccc(Cl)s1 (stereo not drawn)
inactive: [1] | [15] | [2] | [3] | [4]

CN(C)CCc1c[nH]c2ccc(C[C@H]3COC(=O)N3)cc12
inactive: [1] | [15] | [14] | [2] | [3] | [4]

CNS(=O)(=O)CCc1ccc2[nH]cc(C3CCN(C)CC3)c2c1
inactive: [1] | [10] | [5] | [14] | [2] | [3] | [9]

CCN(CC)CC#CCOC(=O)C(O)(c1ccccc1)C1CCCCC1 (stereo not drawn)
inactive: [10] | [5] | [7] | [8] | [3]

NC1(c2ccc(-c3nc4ccn5c(=O)[nH]nc5c4cc3-c3ccccc3)cc2)CCC1
inactive: [1] | [14] | [2] | [3] | [4]

CNC(=O)c1cc(Oc2ccc(NC(=O)Nc3ccc(Cl)c(C(F)(F)F)c3)cc2)ccn1
inactive: [15] | [14] | [2] | [3] | [4]
active: [11] 25.5 µM | [12] 7.58 µM | [13] 33.9 µM

CCCCc1oc2ccc(NS(C)(=O)=O)cc2c1C(=O)c1ccc(OCCCN(CCCC)CCCC)cc1
inactive: [1] inactive; activator | [14] | [2] | [3] | [4]

O=C(O)c1cn(C2CC2)c2cc(N3CCNCC3)c(F)cc2c1=O
inactive: [12] | [13] | [14] | [2] | [3]

CNC1CCCN(c2c(F)cc3c(=O)c(C(=O)O)cn(C4CC4)c3c2OC)C1 (stereo not drawn)
inactive: [11] | [12] | [13] | [2] | [3]

CC(C(=O)O)c1ccc2c(c1)CC(=O)c1ccccc1S2 (stereo not drawn)
inactive: [1] | [15] | [2] | [3]

CC1CC2C3CCC4=CC(=O)C=C[C@]4(C)[C@@]3(F)[C@@H](O)C[C@]2(C)[C@@]1(O)C(=O)CO (stereo partly drawn)
inactive: [10] | [5] | [7] | [8] | [3] | [9]

CC(C)NCC(O)c1ccc(NS(C)(=O)=O)cc1 (stereo not drawn)
inactive: [10] | [5] | [6] | [7] | [8] | [3] | [9] | [4]

CCN(CC)CCn1c(=O)c(Cc2ccc(OC)cc2)nc2ccccc21
inactive: [10] | [5] | [6] | [7] | [8] | [3] | [9] | [4]

O=C(O)c1ccc(-n2nc(-c3ccccc3O)nc2-c2ccccc2O)cc1
inactive: [12] | [13] | [15] | [6] | [2] | [3] | [4]
active: [11] 11 µM | [16] 112 µM | [17] 35.5 µM

CCn1cc(C(=O)O)c(=O)c2cc(F)c(N3CCNCC3)cc21
inactive: [12] | [13] | [15] | [14] | [2] | [3] | [4]

CC1=NN(c2ccccc2)C(=O)C1
inactive: [1] | [14] | [2] | [3] | [4]

COc1cc2c(Nc3ccc(Br)cc3F)ncnc2cc1OCC1CCN(C)CC1
inactive: [1] | [15] | [14] | [2]

Cc1nnc(C(=O)NC(C)(C)c2nc(C(=O)NCc3ccc(F)cc3)c(O)c(=O)n2C)o1
inactive: [1] | [14] | [2] | [3] | [4]

NC(=O)c1cccc(N)c1
inactive: [10] | [5] | [6] | [7] | [8] | [3] | [9]

From PubChem BioAssay (NCATS)
